Source: PubChem BioAssay
A number with no mark means an inactive call. Calls of active or inactive are those of the source. Cut-off read from the data, not from the text of the source, unless noted: active = inhibition above about 28%; inactive = the rest.

System: not listed separately
Assay: StAR promoter reporter inhibitors, counter-screen for LRH-1 inverse agonist project, cell-based, luminescence, high throughput (AID 651611)
Conditions: StAR promoter luciferase reporter counterscreen, at 3.6 µM, active compounds read high

Compound | inhibition
COc1ccc(OC)c(NC(=O)c2ccccc2NC(=O)c2ccco2)c1 | 12.6%
Cc1c(F)cccc1NS(=O)(=O)c1ccc(N2CCCC2=O)cc1 | -2.14%
CCOc1ccc(NC(=O)COC(=O)c2cc([N+](=O)[O-])ccc2N2CCOCC2)cc1 | 6.26%
COCc1cccc(-c2csc(C(C)(O)c3cccc(OC)c3)n2)c1 (stereo not given) | -0.93%
O=C(CN(Cc1ccccc1)C(=O)CCl)c1cccc(Br)c1 | 19%
Cn1c(CN2CCN(c3cccc(Cl)c3)CC2)nc2ccccc21 | -11.3%
Cc1cc(N2CCN(c3nc4ccccc4s3)CC2)n2ncnc2n1 | 21.5%
COc1ccc(S(=O)(=O)Nc2cc3c4c(oc3c3ccccc23)CCCC4=O)cc1 | 24.3%
CCCCCCCn1ccc(=N)cc1 | 44.1% (active)
Cn1cccc1C(=O)OCC(=O)N1CCN(c2ccccc2)CC1 | 2.85%
C=CC[n+]1c(/C=C2\C=Cc3cc(C)ccc3N2CC)ccc2ccccc21 | 80.6% (active)
O=C(Nc1ccc(Nc2ccccc2)cc1)c1cc([N+](=O)[O-])ccc1Cl | 6%
O=C(N/N=C/c1ccc([N+](=O)[O-])s1)C(O)c1ccccc1 (stereo not given) | 25.9%
COc1ccc(NC(=O)CN2C(=O)NC3(CCCc4ccccc43)C2=O)c(OC)c1 (stereo not given) | 12.3%
CCC(NC(=O)CCl)c1ccc(C)cc1 (stereo not given) | 29.5% (active)
CC(=O)Nc1cc(-c2cccnc2)cn2c(-c3ccc(F)cc3)cnc12 | 9.06%
COC(=O)c1ccc(NC(=O)CN2CCC(NC(=O)c3ccccc3F)CC2)cc1 | 23.6%
Cc1cc(NC(=O)CSc2nc3c(sc4ccccc43)c(=O)n2CCCN2CCOCC2)n[nH]1 | 48% (active)
CN(C)c1nnnn1-c1cccc(Oc2ncc(C(F)(F)F)cc2Cl)c1 | 8.18%
COc1ccc(CCNC(=O)COC(=O)Cc2ccccc2[N+](=O)[O-])cc1 | 8.86%

Compound | inhibition
O=C(Nc1ccc(N2CCN(C(=O)c3ccccc3)CC2)cc1)c1ccc([N+](=O)[O-])o1 | 22.4%
N#CCCn1cc(/C=N/NC(N)=S)c(-c2ccc(-c3ccccc3)cc2)n1 | 28.7% (active)
CC(=O)Nc1cc(-c2cccc(N)c2)cn2c(-c3ccc(C(C)=O)cc3)cnc12 | 19.6%
CC(=O)Nc1ccc(-c2ccnc3c2CC(C(=O)NCc2ccco2)O3)cc1 (stereo not given) | 48.1% (active)
CN(C)S(=O)(=O)c1cccc(C(=O)OCC(=O)Nc2ccc3c(c2)OCCO3)c1 | 17.9%
Cc1ccc2c(c1)Oc1ccc(NC(=O)CCl)cc1C(=O)N2 | 61.7% (active)
CC(C)NC(=O)CN1CCN(C(=O)CCl)CC1 | 1.19%
C/C=C/c1ccc(OCCOc2ccc(C=O)cc2OC)c(OC)c1 | 11.4%
O=C(Nc1nc(-c2cccs2)cs1)c1ccc([N+](=O)[O-])o1 | -1.18%
COc1ccc(NC(=O)CSc2nnc(-c3ccccn3)n2N)cc1Cl | 20.3%
COc1cc(CNc2ccc(CNc3ncn[nH]3)cc2)ccc1OCC(=O)NC(C)(C)C | -5.1%
CCOc1ccc(NC(=O)CSc2nc3[nH]ncc3c(=O)[nH]2)cc1 | 8.84%
CC(C(=O)OCC(=O)Nc1ccc2c(c1)OCO2)N1C(=O)c2ccccc2C1=O (stereo not given) | -2.26%
COc1ccc(Nc2nc(Nc3ccc(OC)cc3)nc(SC3=NCCS3)n2)cc1 | 19.6%
COc1ccc(NC(=O)COC(=O)/C=C/C(=O)OCC(=O)Nc2ccc(OC)c(Cl)c2)cc1Cl | 6.28%
COc1ccc(NC(=O)CS(=O)(=O)c2ccc(C)cc2)c(OC)c1 | 17%
CC(C)Cn1c(N)c(C(=O)NCC2CCCO2)c2nc3ccccc3nc21 (stereo not given) | 23.3%
O=[N+]([O-])c1cnccc1Nc1ccc(F)cc1 | 13.2%
CCOc1ccc(CCNC(=O)COC(=O)Cc2c[nH]c3ccccc23)cc1OCC | 9.43%
CCC(=O)N1CCN(c2ccc(NC(=O)c3ccc([N+](=O)[O-])o3)cc2Cl)CC1 | 13%

Molecular target: Nuclear receptor subfamily 5 group A member 2 (Homo sapiens) (UniProt O00482)
Sequence (O00482 whole entry, looked up): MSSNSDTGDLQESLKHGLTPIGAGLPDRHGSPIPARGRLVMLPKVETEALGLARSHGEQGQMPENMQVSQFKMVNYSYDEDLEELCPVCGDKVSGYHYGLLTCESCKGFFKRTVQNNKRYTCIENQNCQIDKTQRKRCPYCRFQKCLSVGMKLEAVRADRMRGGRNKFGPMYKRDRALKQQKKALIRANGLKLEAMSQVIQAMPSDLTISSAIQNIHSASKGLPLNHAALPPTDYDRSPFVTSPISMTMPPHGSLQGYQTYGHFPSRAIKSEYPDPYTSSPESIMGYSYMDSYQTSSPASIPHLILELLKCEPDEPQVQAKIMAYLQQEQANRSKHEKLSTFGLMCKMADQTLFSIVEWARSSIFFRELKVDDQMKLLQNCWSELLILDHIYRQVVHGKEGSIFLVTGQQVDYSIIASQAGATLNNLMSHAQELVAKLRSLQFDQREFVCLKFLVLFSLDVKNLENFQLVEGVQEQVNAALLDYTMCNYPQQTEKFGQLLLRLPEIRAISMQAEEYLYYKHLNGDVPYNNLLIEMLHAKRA
Assay: LRH-1 (NR5A2) inverse agonists, retest, confirmation, cell-based, luminescence (AID 651613; in the data active = inhibition above about 42%;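 note: HEK293T cells co-transfected with LRH-1 and StAR promoter luciferase reporter; 0% = vehicle wells and 100% = parental cells lacking receptor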)
Conditions: cell-based LRH-1 luciferase reporter, inverse agonism; at 3.6 µM; active compounds read high

Compound | inhibition
COc1ccc(OC)c(NC(=O)c2ccccc2NC(=O)c2ccco2)c1 | 45.3% (active)
Cc1c(F)cccc1NS(=O)(=O)c1ccc(N2CCCC2=O)cc1 | 56% (active)
CCOc1ccc(NC(=O)COC(=O)c2cc([N+](=O)[O-])ccc2N2CCOCC2)cc1 | 55.9% (active)
COCc1cccc(-c2csc(C(C)(O)c3cccc(OC)c3)n2)c1 (stereo not given) | 45.2% (active)
O=C(CN(Cc1ccccc1)C(=O)CCl)c1cccc(Br)c1 | 55.7% (active)
Cn1c(CN2CCN(c3cccc(Cl)c3)CC2)nc2ccccc21 | 23.1%
Cc1cc(N2CCN(c3nc4ccccc4s3)CC2)n2ncnc2n1 | 52.4% (active)
COc1ccc(S(=O)(=O)Nc2cc3c4c(oc3c3ccccc23)CCCC4=O)cc1 | 69.6% (active)
CCCCCCCn1ccc(=N)cc1 | 86.7% (active)
Cn1cccc1C(=O)OCC(=O)N1CCN(c2ccccc2)CC1 | 32.7%
C=CC[n+]1c(/C=C2\C=Cc3cc(C)ccc3N2CC)ccc2ccccc21 | 110% (active)
O=C(Nc1ccc(Nc2ccccc2)cc1)c1cc([N+](=O)[O-])ccc1Cl | 52.7% (active)
O=C(N/N=C/c1ccc([N+](=O)[O-])s1)C(O)c1ccccc1 (stereo not given) | 46.7% (active)
COc1ccc(NC(=O)CN2C(=O)NC3(CCCc4ccccc43)C2=O)c(OC)c1 (stereo not given) | 50.9% (active)
CCC(NC(=O)CCl)c1ccc(C)cc1 (stereo not given) | 67.3% (active)
CC(=O)Nc1cc(-c2cccnc2)cn2c(-c3ccc(F)cc3)cnc12 | 51.7% (active)
COC(=O)c1ccc(NC(=O)CN2CCC(NC(=O)c3ccccc3F)CC2)cc1 | 52.3% (active)
Cc1cc(NC(=O)CSc2nc3c(sc4ccccc43)c(=O)n2CCCN2CCOCC2)n[nH]1 | 70.3% (active)
CN(C)c1nnnn1-c1cccc(Oc2ncc(C(F)(F)F)cc2Cl)c1 | 38.6%
COc1ccc(CCNC(=O)COC(=O)Cc2ccccc2[N+](=O)[O-])cc1 | 65.5% (active)

Compound | inhibition
O=C(Nc1ccc(N2CCN(C(=O)c3ccccc3)CC2)cc1)c1ccc([N+](=O)[O-])o1 | 64.8% (active)
N#CCCn1cc(/C=N/NC(N)=S)c(-c2ccc(-c3ccccc3)cc2)n1 | 52% (active)
CC(=O)Nc1cc(-c2cccc(N)c2)cn2c(-c3ccc(C(C)=O)cc3)cnc12 | 33.4%
CC(=O)Nc1ccc(-c2ccnc3c2CC(C(=O)NCc2ccco2)O3)cc1 (stereo not given) | 42.6% (active)
CN(C)S(=O)(=O)c1cccc(C(=O)OCC(=O)Nc2ccc3c(c2)OCCO3)c1 | 51.5% (active)
Cc1ccc2c(c1)Oc1ccc(NC(=O)CCl)cc1C(=O)N2 | 68.3% (active)
CC(C)NC(=O)CN1CCN(C(=O)CCl)CC1 | 52.8% (active)
C/C=C/c1ccc(OCCOc2ccc(C=O)cc2OC)c(OC)c1 | 44.7% (active)
O=C(Nc1nc(-c2cccs2)cs1)c1ccc([N+](=O)[O-])o1 | 51.9% (active)
COc1ccc(NC(=O)CSc2nnc(-c3ccccn3)n2N)cc1Cl | 48.5% (active)
COc1cc(CNc2ccc(CNc3ncn[nH]3)cc2)ccc1OCC(=O)NC(C)(C)C | 14.1%
CCOc1ccc(NC(=O)CSc2nc3[nH]ncc3c(=O)[nH]2)cc1 | 56.8% (active)
CC(C(=O)OCC(=O)Nc1ccc2c(c1)OCO2)N1C(=O)c2ccccc2C1=O (stereo not given) | 49.2% (active)
COc1ccc(Nc2nc(Nc3ccc(OC)cc3)nc(SC3=NCCS3)n2)cc1 | 53.3% (active)
COc1ccc(NC(=O)COC(=O)/C=C/C(=O)OCC(=O)Nc2ccc(OC)c(Cl)c2)cc1Cl | 50.8% (active)
COc1ccc(NC(=O)CS(=O)(=O)c2ccc(C)cc2)c(OC)c1 | 53.1% (active)
CC(C)Cn1c(N)c(C(=O)NCC2CCCO2)c2nc3ccccc3nc21 (stereo not given) | 42.8% (active)
O=[N+]([O-])c1cnccc1Nc1ccc(F)cc1 | 66.8% (active)
CCOc1ccc(CCNC(=O)COC(=O)Cc2c[nH]c3ccccc23)cc1OCC | 56.5% (active)
CCC(=O)N1CCN(c2ccc(NC(=O)c3ccc([N+](=O)[O-])o3)cc2Cl)CC1 | 56.2% (active)
